Reference: PubChem BioAssay
“And” between values parts separate entries of the source, which are not always exact repeats. Equal values may be shown once. The source made the active and inactive calls.

assay: JC-1 mitochondrial signal, unstimulated MM1S myeloma – cell-based, JC-1 fluorescence, 24 h, 100 nL compound, profiling panel (AID 1170); conditions: MM1S mitochondrial potential, higher = more signal
Also: test concentration not given here.

Row | SMILES | z-score
1 | C=C(C)C(=O)OC[C@@H]1CN2[C@@H](CC[C@@H](C)[C@@H]2c2ccc(Br)cc2)C(=O)O1 | -0.631
2 | CCCNC(=O)OC[C@H]1O[C@H](CCON=C(C)CCC(=O)OC[C@H]2O[C@H](C#Cc3ccccc3)C=C[C@@H]2Oc2ccc(C)cc2)C=C[C@@H]1Oc1ccc(OC)cc1 | -0.435
3 | C=C[C@@H](OC)[C@H](O)c1ccc(O)c(F)c1 | 0.724 and -0.819
4 | COCn1c2ccccc2c2nnc(C(C)=O)nc21 | -0.189 and -0.639
5 | CC[C@@H]1C(Sc2ccccc2)C(C(=O)O)[C@H](c2ccc(C)cc2)N1S(=O)(=O)c1ccc(C)cc1 (stereo partly drawn) | -0.152 and -0.291
6 | C=CCN(C(=O)C(c1cccs1)N(C(=O)/C=C\C(=O)O)c1c(Cl)cccc1CO)c1ccc(OC)cc1 (stereo not drawn) | 1.4 and -0.173
7 | CO[C@@H]1COC(=O)[C@H](Cc2ccccc2)NC(=O)CC=C[C@@H](C)[C@H](OC)COC(=O)[C@@H](C)NC(=O)CC=C[C@H]1C | 0.452 and 0.623
8 | CCOC(=O)[C@@H]1CC=C2CC1C(=O)N1CCC[C@@H]1[C@H]2O[Si](C)(C)C(C)(C)C (stereo partly drawn) | 0.144 and 0.321
9 | C[C@@H](c1ccccc1)N1C(=O)[C@H]2[C@H]3[C@H](O)[C@H](O)CC(=O)[C@@H]3CC[C@H]2C1=O | 1.65
10 | C[C@@H]1CC[C@H]2C(=O)NC[C@@H](O)CN2[C@H]1c1ccc(Br)cc1 | 0.0814 and -0.633
11 | CC(C)[Si]1(C(C)C)OCc2cc(CCCc3cc4c(c(CCc5ccccc5)n3)[Si](C(C)C)(C(C)C)OC4)nc(CCc3ccccc3)c21 | -0.38 and -0.852
12 | Cc1cc2c(nc1C)CCCN2CC(C)ON=C[C@@H](C)[C@H](OCc1ccccc1)C(C)C (stereo partly drawn) | -0.483
13 | C=CCN(C(=O)C(c1cccs1)N(C(=O)/C=C\C(=O)O)c1ccc(CCO)cc1)C(C)(C)C (stereo not drawn) | 0.75 and 0.721
14 | C=C[C@@H](OC)[C@H](O)c1ccc(OCCO)cc1 | 0.88 and -1.28
15 | C=CCN(C(=O)C(c1cccs1)N(CCOCCO)C(=O)/C=C\C(=O)O)c1ccc(OC)cc1 (stereo not drawn) | -1.19 and 0.702
16 | C=C[C@@H](C)[C@H](O)c1ccc(O)c2ccccc12 | -0.52 and 0.331
17 | C[C@@H]1CN2[C@@H](CC[C@@H](C)[C@@H]2c2ccc(Br)cc2)C(=O)O1 | 1.26 and -0.901
18 | C=CCN(C(=O)C1N(c2ccc(CCO)cc2)C(=O)C2C(C(=O)O)C3C=CC21O3)c1ccc(OC)cc1 (stereo not drawn) | -0.358 and 0.691
19 | C=C[C@H](C)[C@@H](O)c1ccc(OCCO)cc1 | 0.976 and -0.205
20 | C=CCN(C(=O)C(c1cccs1)N(CCOCCO)C(=O)/C=C\C(=O)O)C(C)(C)C (stereo not drawn) | 0.987 and 0.588
21 | COC(=O)C1=C(C)N(Cc2ccccc2)[C@]23O[C@](C(=O)OC)(C(=O)N2[C@@H]1c1ccccc1)[C@@H](c1ccccc1)[C@@H]3C(=O)c1ccccc1 | -0.00272 and 0.667
22 | C=CCN(CCCC)C(=O)C1N(C(C)(C)CO)C(=O)C2C(C(=O)O)C3C=CC21O3 (stereo not drawn) | -0.283 and -0.384
23 | Cc1ccc(S(=O)(=O)N[C@H]2COC(=O)[C@@H](C)COC(=O)[C@H](C)NC(=O)CC=C[C@H]2C)cc1 | 0.894
24 | Cc1ccc(S(=O)(=O)OC[C@@H]2CN3[C@@H](CC[C@@H](C)[C@@H]3c3ccc(Br)cc3)C(=O)O2)cc1 | 0.925 and 0.523
25 | COC(=O)C1=C(C)N(Cc2ccccc2)C2=C(C(=O)c3ccccc3)[C@H](c3ccccc3)[C@@](O)(C(=O)OC)C(=O)N2[C@@H]1c1ccccc1 | 0.573 and -0.514
26 | C=CCN(Cc1ccccc1)C(=O)C(c1cccs1)N(C(=O)/C=C\C(=O)O)c1ccc(CCO)cc1 (stereo not drawn) | -1.19 and -0.751
27 | CCOC(=O)[C@H](Cc1ccccc1)NC(=O)CCC1CC(OC(=O)NCc2cccc3ccccc23)CC2(CCCC(COC(=O)NCCCN3CCCC3=O)O2)O1 (stereo partly drawn) | -0.5
28 | COC(=O)c1c2oc(c1C(=O)OC)C(=O)N[C@@H](Cc1ccccc1)Cn1cc(nn1)C1(CCCCC1)NC(=O)N[C@H](CO)CC2 | 0.559 and -0.594
29 | C=CCN(CCCCC)C(=O)C1N(c2ccc(CCO)cc2)C(=O)C2C(C(=O)O)C3C=CC21O3 (stereo not drawn) | 0.743 and 0.912

assay: resazurin metabolic signal in A549 cells – cell-based, resazurin fluorescence, 24 h, PK04 Diversity Set, profiling panel (AID 1171); conditions: A549 viability, higher = more signal, called active from +8 up or from −8 down

Row | SMILES | z-score
30 | CC(=O)OC[C@H]1O[C@H](C#CC(C)(C)C)C=C[C@@H]1OC(C)=O | -0.595 (inactive)
31 | COc1ccc(O[C@H]2C=C[C@@H](c3ccccc3)O[C@@H]2COC(=O)CCC(C)=NO[C@H](C)c2cn([C@H](CO)Cc3ccccc3)nn2)cc1 | 0.385 (inactive) and 0.277 (inactive)
32 | CCCC[C@@H]1CN2[C@H](c3ccc(Br)cc3)[C@@H](C)CC[C@H]2C(=O)O1 | 0.301 (inactive) and 1.49 (inactive)
33 | CC(CO)N1C(=O)[C@@H]2C3C(=O)OCCC=C[C@H]3OC23C=CCN(C(C)(C)C)C(=O)[C@@H]13 (stereo partly drawn) | -0.731 (inactive) and -0.299 (inactive)
34 | C=CCN(C(=O)C1N(CCOCCO)C(=O)C2C(C(=O)O)C3C=CC21O3)C(C)(C)C (stereo not drawn) | 0.161 (inactive) and -0.73 (inactive)
35 | C[C@@H](ON=C1[C@H]2CCn3c(=O)n(-c4ccccc4)c(=O)n3[C@H]2[C@H](O)[C@@H]2O[C@H]12)c1cn([C@H](CO)Cc2ccccc2)nn1 | -0.847 (inactive)
36 | CO[C@H]1COC(=O)CC=C[C@H](C)[C@H](OC)COC(=O)[C@@H](C)COC(=O)CC=C[C@@H]1C | 0.211 (inactive) and -0.379 (inactive)
37 | COC(=O)[C@H](C)NC(=O)CCC1CC(OC(=O)NCCc2ccc(F)cc2)CC2(CCCC(COC(=O)NCCCN3CCCC3=O)O2)O1 (stereo partly drawn) | 0.209 (inactive)
38 | CCOC(=O)[C@@H]1CC2O[C@]23C[C@@H]1C(=O)N1CCC[C@@H]1[C@H]3O[Si](C)(C)C(C)(C)C (stereo partly drawn) | -0.438 (inactive) and -0.287 (inactive)
39 | C[C@@H]1CC[C@H]2C(=O)O[C@H](CN=[N+]=[N-])CN2[C@H]1c1ccc(Br)cc1 | -0.854 (inactive) and 0.459 (inactive)
40 | O=c1n(-c2ccccc2)c(=O)n2n1CC[C@@H]1C(=NOC[C@@H](O)COCc3ccco3)[C@H]3O[C@H]3[C@@H](O)[C@@H]12 | -1.03 (inactive) and -0.872 (inactive)
41 | C=C(C)C(=O)OC[C@@H]1CN2[C@@H](CC[C@@H](C)[C@@H]2c2ccc(Br)cc2)C(=O)O1 | 0.173 (inactive)
42 | CCCNC(=O)OC[C@H]1O[C@H](CCON=C(C)CCC(=O)OC[C@H]2O[C@H](C#Cc3ccccc3)C=C[C@@H]2Oc2ccc(C)cc2)C=C[C@@H]1Oc1ccc(OC)cc1 | 0.835 (inactive)
43 | C=C[C@@H](OC)[C@H](O)c1ccc(O)c(F)c1 | -0.0191 (inactive) and -0.71 (inactive)
44 | COCn1c2ccccc2c2nnc(C(C)=O)nc21 | -0.181 (inactive) and -0.856 (inactive)
45 | CC[C@@H]1C(Sc2ccccc2)C(C(=O)O)[C@H](c2ccc(C)cc2)N1S(=O)(=O)c1ccc(C)cc1 (stereo partly drawn) | -0.631 (inactive) and -1.02 (inactive)
46 | C=CCN(C(=O)C(c1cccs1)N(C(=O)/C=C\C(=O)O)c1c(Cl)cccc1CO)c1ccc(OC)cc1 (stereo not drawn) | 0.747 (inactive) and -0.246 (inactive)

Row | SMILES | z-score
47 | CO[C@@H]1COC(=O)[C@H](Cc2ccccc2)NC(=O)CC=C[C@@H](C)[C@H](OC)COC(=O)[C@@H](C)NC(=O)CC=C[C@H]1C | 0.632 (inactive) and 0.35 (inactive)
48 | CCOC(=O)[C@@H]1CC=C2CC1C(=O)N1CCC[C@@H]1[C@H]2O[Si](C)(C)C(C)(C)C (stereo partly drawn) | 0.016 (inactive) and 2.5 (inactive)
49 | C[C@@H](c1ccccc1)N1C(=O)[C@H]2[C@H]3[C@H](O)[C@H](O)CC(=O)[C@@H]3CC[C@H]2C1=O | -0.1 (inactive)
50 | C[C@@H]1CC[C@H]2C(=O)NC[C@@H](O)CN2[C@H]1c1ccc(Br)cc1 | 0.153 (inactive) and -0.285 (inactive)
51 | CC(C)[Si]1(C(C)C)OCc2cc(CCCc3cc4c(c(CCc5ccccc5)n3)[Si](C(C)C)(C(C)C)OC4)nc(CCc3ccccc3)c21 | 0.576 (inactive) and -0.19 (inactive)
52 | Cc1cc2c(nc1C)CCCN2CC(C)ON=C[C@@H](C)[C@H](OCc1ccccc1)C(C)C (stereo partly drawn) | -0.522 (inactive)
53 | C=CCN(C(=O)C(c1cccs1)N(C(=O)/C=C\C(=O)O)c1ccc(CCO)cc1)C(C)(C)C (stereo not drawn) | -0.0762 (inactive) and -0.389 (inactive)
54 | C=C[C@@H](OC)[C@H](O)c1ccc(OCCO)cc1 | -0.133 (inactive) and -0.135 (inactive)
55 | C=CCN(C(=O)C(c1cccs1)N(CCOCCO)C(=O)/C=C\C(=O)O)c1ccc(OC)cc1 (stereo not drawn) | 0.18 (inactive) and 0.294 (inactive)
56 | C=C[C@@H](C)[C@H](O)c1ccc(O)c2ccccc12 | -0.28 (inactive) and -0.0127 (inactive)
57 | C[C@@H]1CN2[C@@H](CC[C@@H](C)[C@@H]2c2ccc(Br)cc2)C(=O)O1 | 0.131 (inactive) and -1.45 (inactive)
58 | C=CCN(C(=O)C1N(c2ccc(CCO)cc2)C(=O)C2C(C(=O)O)C3C=CC21O3)c1ccc(OC)cc1 (stereo not drawn) | -1.23 (inactive) and 0.468 (inactive)
59 | C=C[C@H](C)[C@@H](O)c1ccc(OCCO)cc1 | 0.0233 (inactive) and -0.361 (inactive)
60 | C=CCN(C(=O)C(c1cccs1)N(CCOCCO)C(=O)/C=C\C(=O)O)C(C)(C)C (stereo not drawn) | 0.111 (inactive) and -0.422 (inactive)
61 | COC(=O)C1=C(C)N(Cc2ccccc2)[C@]23O[C@](C(=O)OC)(C(=O)N2[C@@H]1c1ccccc1)[C@@H](c1ccccc1)[C@@H]3C(=O)c1ccccc1 | 0.266 (inactive) and 1.05 (inactive)
62 | C=CCN(CCCC)C(=O)C1N(C(C)(C)CO)C(=O)C2C(C(=O)O)C3C=CC21O3 (stereo not drawn) | 0.289 (inactive) and -0.11 (inactive)
63 | Cc1ccc(S(=O)(=O)N[C@H]2COC(=O)[C@@H](C)COC(=O)[C@H](C)NC(=O)CC=C[C@H]2C)cc1 | 1.57 (inactive)
